In the library only some 1.3% were active in any assay of this set; here they are far more common.
gsp antagonist – qHTS for Antagonists of gsp, the Etiologic Mutation Responsible for Fibrous Dysplasia/McCune-Albright Syndrome: qHTS | gsp-mutant cells, cAMP HTRF, 30 min | Potency, µM (series often up to 76.9 µM), without a hit: at the top dose activity change, negative = inhibition, usual class: inhibitors | hit rate 0.4% among 340,000 | AID 624288, 2012; calls by dose curve; cell line not stated here;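 further: intracellular cAMP measured with PDE inhibitor Ro 20-1724 present during compound exposure; potency means the concentration at half of the fitted maximal effect; on the % scale 0 is the no-effect control and ±100 the full control effect; nearly all actives have a fitted effect of over 65% in size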
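HTRF cAMP read-out (cAMP-d2 plus anti-cAMP antibody-K in lysis buffer, 30 min RT). Before lysis, cells are exposed to compounds with […] for 30 min at 37C in DPBS containing Ca/Mg, BSA and Tween 20.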
RXFP1 agonist – qHTS Assay for Agonists of the Relaxin Receptor RXFP1; Relaxin receptor 1 (Homo sapiens), Q9HBX9; HEK293T-RXFP1 cAMP TR-FRET, 30 min; response scale: percent of porcine relaxin response, buffer zero; Potency, µM (titrated, usually from 57.5 µM), for the others: top-dose activation, most hits filed as activators; hit rate 0.3% among 370,000; AID 2676, 2010; active means well fitted activation curve with a large enough effect; inconclusive means small, poorly fitted or top-dose-only effect; further: potency means the concentration at half of the fitted maximal effect; on the % scale 0 is the no-effect control and ±100 the full control effect; nearly all actives have a fitted effect of over 60% in size
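Agonist response is measured as cAMP accumulation in an RXFP1-transfected HEK293T line under PDE4 inhibition. Values are scaled between buffer-only and 29 nM porcine relaxin, and EC50s come from standard Hill equation fits.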
Akt phos inh – HTS Assay for Inhibitors of Akt Phophorylation: Primary Screen; Neuro2A IGF-stimulated pAkt S473 HTRF, 20 min; active compounds read low; activity change, % for hits at 50 µM; hit rate 0.32% among 360,000; in the data active means activity change below about -80%; inconclusive means mostly about -51% to -80%; further: on the % scale 0 is the no-effect control and ±100 the full control effect
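Neuro2A cells (4,500/well, DMEM with 0.5% FBS) were treated with compound at a single 50 µM final concentration, stimulated with 6 nM IGF for 20 min at 37 °C, and lysed. Phospho-Akt Ser473 was read by HTRF as 665/615 ratio ×10^4.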
TSHR antagonist – Antagonists of the Thyroid Stimulating Hormone Receptor: HTS campaign; hit rate 0.2% among 330,000; TSHR-expressing cells, TSH-stimulated cAMP HTRF, 2 h; active compounds read low; Thyrotropin receptor (Homo sapiens), P16473; activity change, negative = inhibition, % at 11.5 µM;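 active means activity change below a set negative limit, meaning inhibition stronger than a set level, cut at about -70% in these data; inconclusive means activity change between two set negative limits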; further: on the % scale 0 is the no-effect control and ±100 the full control effect
Target sequence (P16473 whole entry, looked up): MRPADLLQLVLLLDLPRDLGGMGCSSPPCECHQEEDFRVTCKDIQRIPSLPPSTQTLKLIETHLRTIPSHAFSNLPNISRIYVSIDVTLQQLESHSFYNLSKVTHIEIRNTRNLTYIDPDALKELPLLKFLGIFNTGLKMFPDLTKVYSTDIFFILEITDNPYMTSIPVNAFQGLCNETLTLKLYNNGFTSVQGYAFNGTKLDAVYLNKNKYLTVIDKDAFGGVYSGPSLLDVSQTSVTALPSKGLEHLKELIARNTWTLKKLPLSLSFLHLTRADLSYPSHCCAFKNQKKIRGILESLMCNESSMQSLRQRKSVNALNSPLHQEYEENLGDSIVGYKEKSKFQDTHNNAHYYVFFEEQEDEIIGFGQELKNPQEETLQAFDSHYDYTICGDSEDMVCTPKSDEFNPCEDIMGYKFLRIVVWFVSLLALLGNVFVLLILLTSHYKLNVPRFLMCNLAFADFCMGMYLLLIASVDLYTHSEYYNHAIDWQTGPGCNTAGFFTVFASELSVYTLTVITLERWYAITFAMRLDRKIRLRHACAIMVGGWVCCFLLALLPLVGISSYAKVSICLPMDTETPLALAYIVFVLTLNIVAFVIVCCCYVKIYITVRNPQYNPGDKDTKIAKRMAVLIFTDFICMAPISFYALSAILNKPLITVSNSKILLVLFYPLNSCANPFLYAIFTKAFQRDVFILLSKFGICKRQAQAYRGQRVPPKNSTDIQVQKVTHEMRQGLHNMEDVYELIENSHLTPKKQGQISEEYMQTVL
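Read-out is FRET at 665 nm (cryptate excitation 337 nm) from a cryptate-tagged anti-cAMP antibody, competed by cell cAMP against cAMP-d2. Compounds are tested on freshly harvested TSHR cells challenged with 4nM TSH (EC80) for 2 hours at 37 deg C.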
gsp agonist – qHTS for Agonist of gsp, the Etiologic Mutation Responsible for Fibrous Dysplasia/McCune-Albright Syndrome: qHTS; gsp mutant cells, cAMP HTRF, 30 min; Potency, µM (top dose mostly 76.9 µM), for inactives: at the highest dose activation (cAMP increase), hits mostly activators; hit rate 0.13% among 340,000; active means well fitted activation curve with a large enough effect; inconclusive means small, poorly fitted or top-dose-only effect, or another doubt; inactive means no such curve, though single readings can be large or run the other way; cell line not stated here;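 further: phosphodiesterase inhibitor Ro 20-1724 added with compounds to block cAMP breakdown; potency means the concentration at half of the fitted maximal effect; nearly all actives have a fitted effect of over 60% in size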
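Cells in DMEM/10% FBS with G418 were pretreated with compounds in DMSO plus […] (300 uM stock) for 30 min at 37C. cAMP was measured by HTRF (cAMP-d2 plus anti-cAMP antibody-K) after 30 min at room temperature.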
RXFP1 antag – qHTS Assay for Antagonists of the Relaxin Receptor RXFP1; Relaxin receptor 1 (Homo sapiens), Q9HBX9; HEK293-RXFP1, relaxin-stimulated cAMP HTRF, 30 min; active compounds read low; activity change, negative = inhibition, % at 57.5 µM; hit rate 0.59% among 350,000; AID 1259400, 2018;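 active means activity change of -60% or lower, but not beyond a set lower limit; inconclusive means change between -60% and -40%, or beyond the set limit; inactive means change above -40%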; further: on the % scale 0 is the no-effect control and ±100 the full control effect
* marks the source's active call; other numbers are inactive results; i = inactive; ? = inconclusive; . = no result given; [ ] = dose if it differs, or a comment.

SMILES	gsp antagonist	RXFP1 agonist	Akt phos inh	TSHR antagonist	gsp agonist	RXFP1 antag
CN1CCCN(C2C3CC4CC(C3)CC2C4)CC1 (stereo unspecified)	9.6%	0.2%	-120.9%*	-1.7	-21.6%	1.2
NC(=O)COc1ccc(NC(=O)OCc2ccccc2)cc1	2.6%	1.6%	-106.7%*	3.1	-45.4%	1.1
C=CCOc1cc(Cl)ccc1C(=O)NCCN(CC)CC	.	.	.	.	.	-10.8
COc1ccc(C2(CNC(=O)CCC(=O)O)CCCC2)cc1	0.1%	-0.1%	-114.5%*	12.3	14.2%	-2.4
O=C(OCC(=O)c1cccc2ccccc12)c1ccc(CO)cc1	-21.5%	0.3%	i	3.6	-11.2%	?
CCOC(=O)C1CCCN(Cc2nc(N)nc(Nc3ccccc3)n2)C1 (stereo unspecified)	11.5%	2.9%	-96.0%*	2.7	-44.8%	-6.1
N#C/C(=C\c1ccc(N2CCOCC2)o1)c1ccccc1	-13.2%	1.7%	i	-81.9*	-50.0%	-8.3
COCCn1c(=S)[nH]c2ncccc2c1=O	-6.2%	1.8%	-108.9%*	-9.9	3.1%	5.5
COC(=O)c1ccccc1NC(=O)CSc1nccn1C	9.4%	-0.3%	-98.6%*	-0.2	?	-4.8
COc1ccccc1C1CCN(C(=O)c2ccc(C(C)(C)C)cc2)CC1	-37.2%	-0.8%	i	-6.3	32.7%[15.4 µM]	-90.3*
CC1(C)Cc2c(sc3c2c(N)nc(=S)n3Cc2ccc(Br)cc2)CO1	8.5%	?	i	-4.4	-1.5%[15.4 µM]	-10.2
COc1cccc(CNC(=O)c2ccc3c(c2)nnn3C2CCCC2)c1	.	1.9%	.	.	.	.
CCC(C(=O)Nc1nccs1)(C(F)(F)F)C(F)(F)F	31.6µM*	-0.2%	i	-11.7	5.1%	-6.0
COc1ccc(-c2cc(C(F)(F)F)nc(S(C)(=O)=O)n2)cc1	16.9%	6.1%	-97.9%*	16.4	?	-20.3
CCOc1ccc(NC(=O)CN2CCCC2c2cccs2)cc1S(=O)(=O)N1CCCC1 (stereo unspecified)	?	0.3%	i	-8.6	?	-6.4
Cc1ccc(-c2nnc(N3CCC(C)CC3)c3ccccc23)cc1	25.1µM*	-0.3%	i	1.4	-60.6%	-10.9
C=CCNC(=O)NC(=O)COC(=O)c1nc2nccc(C)n2n1	5.2%	15.8µM*	i	3.9	?	4.0
CC1CCN(C(=O)CSc2nc(N)c3c4c(sc3n2)CN(C)CC4)CC1	2.4%	11.6%	i	13.6	?	-6.6
O=C(NC1CCS(=O)(=O)C1)/C(=C/c1ccco1)NC(=O)c1ccccc1 (stereo unspecified)	0.1%	-1.6%	i	30.4	?	-72.1*
Cc1ccc(Cn2nnc(C(=O)Nc3cccc(C)c3C)c2N)cc1	10.7%	1.9%	-109.2%*	-0.9	14.8%	-17.3
CC(C)(C)OC(=O)N1CCC(c2c(C(=O)N3CCN(c4ccccn4)CC3)cnn2-c2ccc(F)cc2)CC1	.	-2.2%	.	.	.	-7.4
O=C(Nc1ccc2c(c1)OCCO2)C1CCCN(S(=O)(=O)c2cccs2)C1 (stereo unspecified)	-17.2%	-0.2%	-108.2%*	2.6	-30.6%	-11.4
CC(NC(=O)c1cc(S(=O)(=O)N2CCOCC2)ccc1F)c1ccc(-n2ccnc2)cc1 (stereo unspecified)	-1.0%	2.1%	i	-8.2	44.3%	-0.7
CC(=O)NC(=S)Nc1sc2c(c1C#N)CCCCC2	?	2.6%	i	15.6	14.5%[15.4 µM]	-5.5
O=C(C1CCCCC1)N1CCN(c2ccnc3cc(Cl)ccc23)CC1	35.5µM*	0.9%	i	18.8	3.6%[15.4 µM]	-4.0
SMILES	gsp antagonist	RXFP1 agonist	Akt phos inh	TSHR antagonist	gsp agonist	RXFP1 antag
CN(Cc1nc2ccccc2c(=O)[nH]1)C(=O)c1ccc(S(=O)(=O)N2CCCC2)cc1	-3.1%	3.5%	i	-1.0	-7.9%	-2.9
Cc1ccc(S(=O)(=O)NCCC(=O)NC(C)c2ccccc2)cc1 (stereo unspecified)	-2.1%	-2.3%	i	1.2	?	18.7
COc1cc(OC)c(S(=O)(=O)NC(C)C)cc1S(=O)(=O)NC(C)C	8.8%	-4.3%	i	1.4	2.5%	6.5
Cn1c(=O)c2sccc2n2c(CCCC(=O)N3CCCCC3)nnc12	-4.5%	17.8µM*	.	27.8	?	4.3
CCn1c(=S)sc2c(=O)n(CC(=O)Nc3ccccc3OC)c(C)nc21	-1.8%	1.4%	i	-134.1*	-30.3%	-0.4
COc1ccc(OC)c(S(=O)(=O)N2CCC(C(=O)Nc3cccc(C)c3C)CC2)c1	-0.7%	4.0%	i	-0.2	?	19.7
CC1(C)COC2(OC1)C(=O)N(CN1CCOCC1)c1ccccc12	8.9%	0.6%	i	-9.9	-10.1%[15.4 µM]	-15.9
O=[N+]([O-])c1ccc(O)c(Nc2ncnc3ccc(Br)cc23)c1	35.5µM*	2.8%	i	?	0.3%	-9.9
O=C(CS(=O)c1ccc(C(F)(F)F)cc1[N+](=O)[O-])Oc1ccccc1 (stereo unspecified)	3.6%	1.1%	i	-70.7*	-1.2%	10.3
Cn1cc(C(=O)c2ccc(Cl)cc2Cl)cc1C(=O)N/N=C(\N)COc1ccccc1	-21.9%	-0.1%	-108.6%*	-5.8	-7.0%	-10.0
CCc1sc(NC(=O)CCC(=O)O)nc1-c1cc2ccccc2oc1=O	3.1%	6.6%	i	-2.4	-0.3%	-0.9
Cc1cccc(-c2cc3nc(C)c(C)c(NCCCn4ccnc4)n3n2)c1	-18.2%	7.6%	i	7.3	-3.4%[15.4 µM]	-98.2*
CCOC(=O)c1ccccc1OC(=O)CS(=O)c1ccccc1[N+](=O)[O-] (stereo unspecified)	-5.8%	1.9%	i	5.2	3.0%	7.6
Cc1cc(C)nc(SCc2nnc(SCC(=O)Nc3ccc(C)c(C)c3)n2Cc2ccco2)n1	-13.6%	-1.6%	-109.7%*	-8.1	18.9%	16.5
O=[N+]([O-])c1ccc(C2CN=C(Nc3ccccc3)S2)cc1 (stereo unspecified)	10.1%	0.3%	i	-9.9	-72.0%	-3.5
CCOc1ccc(Nc2c(S(=O)(=O)c3ccccc3)cnc3ccc(F)cc23)cc1	.	0.0%	.	.	.	-11.1
CCN(CC)C(=O)CSc1nc2ccc(NC(=O)CSc3nnc(COc4ccccc4C)n3C)cc2s1	-26.8%	1.6%	i	-20.2	-13.2%	-13.1
O=C1c2ccccc2S(=O)(=O)N1Cc1cccc(S(=O)(=O)N2CCOCC2)c1	3.0%	9.2%	i	-4.3	0.5%	-14.4
CN1C(=O)N(CC(=O)N2CCN(S(=O)(=O)Cc3ccccc3)CC2)C(=O)C12CCCCC2	1.3%	-0.6%	i	7.7	-42.0%	-3.7
Cc1ccc2c(c1)nnn2C1CCN(S(=O)(=O)c2cccc(S(=O)(=O)N(C)C)c2)CC1	25.1µM*	-0.3%	i	-7.4	18.3%	0.8

Screening results (PubChem BioAssay)
